From PubChem BioAssay AID2177 (The Scripps Research Institute Molecular Screening Center, 2009)
Out of some 320,000 compounds screened, about 1,200 (0.38%) were called active. The sample holds actives, similar compounds and a random draw of the others, so the mix is not that of the screen.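 Rule for the calls: active = inhibition above the screen-wide mean plus 3 SD, limit set per campaign (cut at about 26% in these data); inactive = the rest.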

Target: Acyl-protein thioesterase 2 (Homo sapiens) (UniProt O95372)
Sequence (O95372 whole entry, looked up): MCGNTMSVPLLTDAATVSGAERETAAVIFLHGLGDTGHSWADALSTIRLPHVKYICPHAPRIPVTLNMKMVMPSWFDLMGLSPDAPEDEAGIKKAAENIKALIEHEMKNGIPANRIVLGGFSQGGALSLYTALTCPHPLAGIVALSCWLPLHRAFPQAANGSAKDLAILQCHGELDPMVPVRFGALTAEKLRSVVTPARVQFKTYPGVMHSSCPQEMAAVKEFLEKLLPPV
Assay: LYPLA2 inhibitors, primary screen, counter-screen for PME1 inhibitor project, biochemical, fluorescence polarization, FP-Rh probe ABPP (AID 2177);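 note: 0% = LYPLA2 with DMSO and 100% = wells lacking LYPLA2 enzyme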
Settings: recombinant LYPLA2, FP-Rh probe fluorescence polarization; at 5.9 µM; hits give high values

Structure (SMILES) | inhibition
O=C1C2C3C=CC(C3)C2C(=O)N1c1ccc(-c2nc3ccccc3c(=O)o2)cc1 (stereo not given) | 1.58% (inactive)
COc1ccc(-c2nc(CS(=O)CC(=O)NCc3ccccn3)c(C)o2)cc1 (stereo not given) | 27.8% (active)
COc1ccccc1CNC(=O)C1CCN(S(=O)(=O)c2ccc3c(c2)CC(C)N3C(=O)C2CC2)CC1 (stereo not given) | 14.5% (inactive)
Cn1cc(CNC(=O)c2ccc(OC3CCN(Cc4ccccn4)CC3)cc2)cn1 | 11% (inactive)
COc1ccc([N+](=O)[O-])cc1C1NN=C(c2cccc3ccccc23)S1 (stereo not given) | 7.57% (inactive)
Cc1cc(C)c(C#N)c(SCc2[nH]nc3c2C(c2ccccc2)C(C#N)=C(N)O3)n1 (stereo not given) | 55.3% (active)
c1ccc(CSc2ncnc3c2sc2nc(N4CCOCC4)c4c(c23)CCCC4)cc1 | 1.88% (inactive)
CCN(CC)C(=O)CSc1nnc(C2CCCCC2)o1 | 6.58% (inactive)
Cc1csc2nc(COC(=O)c3cccc(N(C)C)c3)cc(=O)n12 | 6.85% (inactive)
CCC(=C/c1sc2ccc3ccccc3c2[n+]1C)/C=C1\Sc2ccc3ccccc3c2N1C | 40.1% (active)
CC(=O)C12CC(C)=C(C)CC1CC1C3CCC4=CC(=O)CCC4(C)C3CCC12C (stereo not given) | -4.85% (inactive)
Nc1nnc(SCC(=O)NC2CCCc3ccccc32)s1 (stereo not given) | -1.96% (inactive)
Cc1ccc(/C=N/NC(=O)C(NC(=O)c2ccccc2)c2n[nH]c(=O)c3ccccc23)cc1 (stereo not given) | 40.8% (active)
O=C(c1ccc2c(c1)N(Cc1ccc(F)cc1)C(=O)c1ccccc1S2(=O)=O)N1CCN(c2ccccn2)CC1 | 1.84% (inactive)
CCC(C)NC(=O)c1ccc(NC(=O)CC2SC(N3CCCCC3)=NC2=O)cc1 (stereo not given) | -2.2% (inactive)
O=P(O)(CP(=O)(c1ccccc1)c1ccccc1)c1ccccc1O | -2.71% (inactive)
CCN(CC)C(=O)CC1(c2ccccc2OC)CCOC(C(C)C)C1 (stereo not given) | 27.5% (active)
Cc1nc([N+](=O)[O-])cn1CC(=O)Nc1ccc(Cl)cc1 | 35.7% (active)
CC(C)N(Cc1ccccc1)C(=O)COC(=O)c1ccccc1SCC(=O)N1CCCC1 | 1.65% (inactive)
CC(=O)N1c2ccc(S(=O)(=O)N3CCC(C(=O)NC4CCCCC4C)CC3)cc2CC1C (stereo not given) | -1.87% (inactive)
CCN(CC)CCNC(=O)Cn1cnc2sc(C)c(S(=O)(=O)N3CCOCC3)c2c1=O | -2.7% (inactive)
COc1ccc([C@H]2CC(=O)C=C(c3ccc(C)cc3)C2)cc1 | 15.7% (inactive)

Structure (SMILES) | inhibition
CCCCCc1c(C)nc(N2CCN(Cc3ccc4c(c3)OCO4)CC2)[nH]c1=O | -5.68% (inactive)
COc1ccccc1C(=O)NC(CCSC)C(=O)N1CCN(C(C)=O)CC1 (stereo not given) | -2.46% (inactive)
CN(C)CCCn1c(SCc2ccc(Cl)cc2)nnc1-c1ccncc1 | 2.66% (inactive)
CCOc1cc(S(=O)(=O)NCc2ccc3c(c2)OCO3)ccc1F | 7.67% (inactive)
Cc1onc(C(=O)Nc2ccc3c(c2)OCO3)c1[N+](=O)[O-] | 7.4% (inactive)
Cc1cc(C)c(S(=O)(=O)N2CCC(C(=O)OCc3c(C)noc3C)CC2)c(C)c1 | 5.23% (inactive)
O=C(Nc1ccccc1Cl)/C(Cl)=C(\Cl)S(=O)c1ccccc1 (stereo not given) | -37.3% (inactive)
N#Cc1ccc(C2=CC(=O)C[C@H](c3ccc(Cl)cc3)C2)cc1 | 43.3% (active)
N#Cc1ccc(OCc2nnc(-c3ccc([N+](=O)[O-])cc3)o2)cc1 | 32.3% (active)
CCOc1ccc(NC(=O)CN(C)C(=O)CCSc2ccc(F)cc2)cc1OCC | 6.29% (inactive)
CC(=O)Nc1ccc(N2C(=O)CCC2=O)cc1C | 2% (inactive)
CC(C)NC(=O)CSc1nnc(COc2ccccc2Cl)o1 | 1.63% (inactive)
CC(C)C1Nc2c(C(=O)O)cccc2C(Nc2ccccc2C(=O)O)C1(C)C (stereo not given) | 1.52% (inactive)
O=C(COc1ccc(NC(=O)c2ccccc2[N+](=O)[O-])cc1)c1ccc(F)cc1 | 43.8% (active)
O=S(=O)(/N=C(/Nc1ccccc1)c1ccccc1)c1cccs1 | 1.19% (inactive)
O=C(Nc1ccc(N2CCN(C(=O)c3ccccc3)CC2)c(Cl)c1)c1ncn[nH]1 | 14.6% (inactive)
Cc1ccccc1Cn1c2ccccc2c2cnn(CC(=O)NCc3ccco3)c(=O)c21 | -21% (inactive)
COc1ccc(N2CCN(C(=O)c3cccs3)CC2)cc1 | 8.83% (inactive)
COCCn1c(SCC(=O)c2[nH]c(C)c(C(C)=O)c2C)nc2ccccc2c1=O | -1.43% (inactive)
O=C(CCl)NNc1cccc(Cl)n1 | -5.01% (inactive)
Cc1[nH]c2ccccc2c1C(=O)C(C)Sc1nnc(C2CC2)o1 (stereo not given) | 1.82% (inactive)
COc1cc(C(=O)NCc2ccc3c(c2)cc(C)n3C)cc(OC)c1OC | 6.1% (inactive)

Structure (SMILES) | inhibition
COc1ccc(OC)c(NC(=O)c2cccc(S(=O)(=O)N3CCN(C(C)=O)CC3)c2)c1 | -0.81% (inactive)
CCN(CC)CCCNC(=O)Cn1cnc2sc(C)c(S(=O)(=O)N3CCN(c4ncccn4)CC3)c2c1=O | 4.51% (inactive)
O=C(CSCc1ccc([N+](=O)[O-])cc1)Nc1cccc(C(=O)Nc2ccccc2C(=O)O)c1 | -6.72% (inactive)
Cc1ccc(S(=O)(=O)N(C)CC(=O)OCC(=O)N2CC(=O)Nc3ccccc32)cc1 | 2.05% (inactive)
O=c1[nH]n(-c2ccc([N+](=O)[O-])cc2)c(=O)c2ccccc12 | 33.6% (active)
COc1ccc(C(C#N)Nc2ccc(C)cc2)cc1 (stereo not given) | 29.2% (active)
CCOC(=O)N1CCN(S(=O)(=O)c2ccc3c(c2)C(C)C(=O)N3)CC1 (stereo not given) | -2.51% (inactive)
O=C(c1ccc2c(c1)OCO2)N1CCOCC1 | 2.23% (inactive)
Cc1ccsc1/C=C1\SC(N2CCOCC2)=NC1=O | 1.19% (inactive)
O=C(CCCN1C(=O)c2cccc3cccc(c23)C1=O)N1CCN(Cc2ccc3c(c2)OCO3)CC1 | 64.2% (active)
COc1ccc(-c2nc(CS(=O)CC(=O)NCc3ccccc3)c(C)o2)cc1OC (stereo not given) | 0.93% (inactive)
Clc1ccc(C2=CSC3=Nc4cccc5cccc(c45)N23)cc1 | 0.51% (inactive)
Cc1ccccc1N1CCN(CCCN2C(=O)C3CCCCN3C2=O)CC1 (stereo not given) | -1.82% (inactive)
Cc1ccc(NC(=O)C(c2ccccc2)N2CCN(C(=O)c3ccco3)CC2)cc1 (stereo not given) | 0.07% (inactive)
CC(=O)Nc1ccc(NC(=O)CN2C(=O)COc3ccc(S(=O)(=O)N4CCCCC4)cc32)cc1 | -8.84% (inactive)
O=C(Nc1ccccc1N1CCOCC1)c1ccncc1 | -4.72% (inactive)
Cc1ccc(Cl)cc1NC(=O)C1CCCN(c2cnccn2)C1 (stereo not given) | -0.03% (inactive)
CC(C(=O)Nc1ccc(O)c(C(=O)O)c1)N1C(=O)/C(=C/c2cccs2)SC1=S (stereo not given) | 2.96% (inactive)
CCC1CCCCN1C(=O)CSc1nc2c(c(=O)n(C)c(=O)n2C)n1C (stereo not given) | 1.22% (inactive)
O=C(Oc1ccc(Br)cc1)c1cccnc1 | 1.78% (inactive)
CCc1nnc(NC(=O)CSc2nnnn2-c2cccc(C(C)=O)c2)s1 | 0.16% (inactive)
CCOc1ccccc1N1CCN(C(=O)COc2ccc3c(C)cc(=O)oc3c2)CC1 | -4.36% (inactive)

Structure (SMILES) | inhibition
CSc1cccc(NC(=O)CN2C(=O)COc3ccc(S(=O)(=O)N4CCOCC4)cc32)c1 | 35.7% (active)
CC(=O)N1c2ccc(S(=O)(=O)N3CCC(C(=O)N4CCN(c5ccccc5)CC4)CC3)cc2CC1C (stereo not given) | 58% (active)
COc1ccc(N2CCN(C(=O)COc3ccc4c(C)cc(=O)oc4c3)CC2)cc1 | 11.7% (inactive)
Nc1nc(SCC(=O)Nc2ccc(Cl)cc2C(F)(F)F)n[nH]1 | 9.87% (inactive)
COC(=O)c1ccc(CN2CCCC(C(=O)Nc3cccc(-n4cnnn4)c3)C2)cc1 (stereo not given) | 2.89% (inactive)
CN(CCC(=O)Nc1cc(S(=O)(=O)N(C)C)ccc1Cl)CC(=O)Nc1ccc(F)cc1 | -4.23% (inactive)
CC(NCc1cccs1)C(=O)Nc1cc(Cl)cc(Cl)c1 (stereo not given) | -2.93% (inactive)
O=C1OCC2=C1C(c1ccccc1)CC(=O)N2c1cccc(F)c1 (stereo not given) | 0.97% (inactive)
CC[N+](C)(CC)CCC[n+]1c(-c2ccccc2)c2cc(N)ccc2c2ccc(N)cc21 | 72.4% (active)
O=C(CCCN1C(=O)CSc2ncccc21)N1CCN(c2cccc(C(F)(F)F)c2)CC1 | 63.4% (active)
COc1ccc(/C=C/C(=O)Nc2c(C)nn(C)c2C)cc1COc1ccc(Br)cc1 | -4.58% (inactive)
COc1cc(NS(=O)(=O)c2ccc3ccccc3c2)c2ncccc2c1 | -11.9% (inactive)
c1ccc(-c2ccnc3nc(-n4cccc4)nn23)cc1 | 5.32% (inactive)
C[C@@H](NC(=O)OC(C)(C)C)c1nnc(S(=O)(=O)Cc2ccccc2)o1 | -2.33% (inactive)
CC(=O)c1ccc(N2CCN(S(=O)(=O)c3ccc4c(c3)CC(=O)N4C)CC2)cc1 | 4.78% (inactive)
COc1ccc(C(CC(=O)Nc2ccc(C)cc2)NC(=O)C(F)(F)F)cc1 (stereo not given) | -1.1% (inactive)
O=C1Cc2ccccc2Sc2ccc(Cl)cc21 | -9.53% (inactive)
COc1ccc(CCNc2nc(-c3cccc(NC(C)=O)c3)cs2)cc1OC | 31.9% (active)
COc1ccc(NC(=O)NCCN2CCN(c3ccc(C)cc3)CC2)c(Cl)c1 | -3.78% (inactive)
